Data on 19 compounds can be found in PubChem BioAssay (Tox21).

Inconclusive results are not listed. A number with no mark means an inactive call. Calls of active or inactive are those of the source. The call rests on the fitted dose curve; in most records, active means well fitted cell-killing curve with a large enough effect in the repeat runs; inconclusive means weak or mixed curves; inactive means no such curve, though single readings can be large or run the other way.
On the % scale 0 is the no-effect control and ±100 the full control effect; potency means the concentration at half of the fitted maximal effect.

A short description of the assay: qHTS assay to identify small molecule antagonists of the peroxisome proliferator-activated receptor delta (PPARd) signaling pathway - cell viability counter screen (AID 743213). Further: nearly all actives have a fitted effect of over 50% in size. The note with it: PPARd-bla HEK293H viability, CellTiter-Glo luminescence, 17 h; series mostly up to 62 µM; viability change, negative = cytotoxic: at the top concentration. An outline of the steps:
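Same-well viability: cells pre-incubated 5 h, dosed with compound plus 300 nM L165041, kept 17 h at 37 C, FRET substrate 2 h RT, then CellTiter-Glo 30 min RT and luminescence.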
(In general: In qHTS, concentration-response curves come from the screen itself.)
In the case of `Cc1c(C)c2c(c(C)c1OC(=O)CCC(=O)O)CC[C@@](C)(CCC[C@H](C)CCC[C@H](C)CCCC(C)C)O2`, the “viability change, negative = cytotoxic” value was -13.3% [at 80.4 µM].
For `Nc1ccc2cc(S(=O)(=O)O)cc(O)c2c1N=Nc1ccccc1C(F)(F)F`, the “viability change, negative = cytotoxic” value is 8.17%.
Still for that read-out and setting: to `O=C(O)c1ccc(Cl)c(Cl)c1` belongs 1.18%; to `CC(=O)OCC(C)OC(C)=O` (centres undefined), 1.83%.
As for `C=C(C)C(=O)OCC(O)COc1ccc(C(C)(C)c2ccc(OCC(O)COC(=O)C(=C)C)cc2)cc1` (centres undefined), the Potency is 13.8 µM (active).
As for `Cc1cccc(S(=O)(=O)O)c1C`, the “viability change, negative = cytotoxic” value was 4.88%.
The same measure, in the same setting: to `COCCCC/C(=N\OCCN)c1ccc(C(F)(F)F)cc1` belongs -34.4%.
Consider `Cc1cc2c(cc1C(F)(F)F)N(C(=O)Nc1ccc(Oc3cccnc3C)nc1)CC2`, for which the Potency was 19.8 µM (active).
Take `COc1cc(/C=C/C(=O)O[C@H]2CC[C@]34C[C@]35CC[C@]3(C)[C@@H]([C@H](C)CCC=C(C)C)CC[C@@]3(C)[C@@H]5CC[C@H]4C2(C)C)ccc1O`: the “viability change, negative = cytotoxic” value was -14.9%.
Same read-out and setting: the result for `N#CC1(c2ccc(F)cc2)CCC(=O)CC1` reads -3.7%; that for `CCCCN(CCCC)C(=O)N(CCCC)CCCC`, 2.84%.
Still for that read-out and setting: the result for `O=C1c2ccccc2Cc2ccccc21` reads 17.1% [at 80.4 µM].
On the same count and under the same terms, to `CCCC(C)c1ccccc1O` (centres undefined) belongs -27.4%; to `O=C(NO)C1(NS(=O)(=O)c2ccc(Oc3ccc(F)cc3)cc2)CCOCC1`, -2.2%; to `CN(C)CCCOC1(Cc2ccccc2)CCCCCC1`, -17.7%.
With `Cc1ccc(O)c(C(C)(C)C)c1`, the Potency was 27.5 µM (active).
Consider `NNC(=O)c1cccc(C(=O)NN)c1`, for which the “viability change, negative = cytotoxic” value was -8.11%.
On to `CCCCCCCCCCCCCCCC(=O)OC[C@H](O)[C@H]1OC(=O)C(O)=C1O`, for which the “viability change, negative = cytotoxic” value was -6.87%.
The same measure, in the same setting: the result for `Nc1ccccc1O` reads 1.38%.
